Assay results from PubChem BioAssay (NCI).
Compounds without any hit were thinned out: in the full panel of roughly 83,000, 20% have a hit.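 Cells were grown in 96-well plates and exposed to the test compound at a single concentration for 48 hours; results are reported as percent growth, with values below 10 considered active.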 A number with no mark means an inactive call. The source made the active and inactive calls.

Legend:
Test in all cases: NCI-60 one-dose screen, 48 h (100 = growth as untreated, 0 = no growth, -100 = all killed)
Settings in all cases: 10 µM
[1] = system: DU-145 prostate
[2] = system: K-562 leukemia
[3] = system: MALME-3M melanoma
[4] = system: MDA-MB-231 breast
[5] = system: RXF 393 renal
[6] = system: SF-268 CNS
[7] = system: SF-295 CNS
[8] = system: SF-539 CNS
[9] = system: UACC-257 melanoma
[10] = system: M14 melanoma

Row | Compound | growth [1] | growth [2] | growth [3] | growth [4] [%] | growth [5] [%] | growth [6] [%] | growth [7] | growth [8] | growth [9] | growth [10]
1 | CSC[C@H](NC(=O)COc1cccc2cnccc12)C(=O)NC(Cc1ccccc1)C(O)C(=O)N1CSC[C@H]1C(=O)NC(C)(C)C (stereo not given in full) | 98.9% | 107% | 105% | 93.8 | 100 | 94.4 | 97.4% | 103% | 106% | 99.3%
2 | Nc1nc(N)c(N=Nc2ccc(C(=O)O)cc2)c(N)n1 | 111% | 108% | 106% | 107 | 113 | 107 | 104% | 101% | 30.9% | 98.4%
3 | Cc1ccc(C(O)C2CC2)cc1 (stereo not given) | 113% | 98.6% | 101% | 105 | 102 | 108 | 97% | 96.7% | 89.5% | 109%
4 | CC1Cc2ccccc2O1 (stereo not given) | 124% | 117% | 126% | 115 | 118 | 113 | 104% | 100% | 112% | 107%
5 | NC(=S)NN=C1CCCC1 | 96.8% | 65.7% | 85.3% | 95 | 107 | 89.3 | 95.7% | 110% | 66.9% | 83.1%
6 | CCCCCCCCCCC(C)Br (stereo not given) | 113% | 93.2% | 104% | 113 | 103 | 113 | 94.9% | 110% | 101% | 112%
7 | Cc1cc(C)c(CC(=O)O)c(C)c1 | 101% | 95.2% | 97.8% | 120 | 123 | 98.6 | 102% | 108% | 106% | 98.9%
8 | CC1CCCC(CC(N)=O)CC1 (stereo not given) | 117% | 94.3% | 107% | 103 | 117 | 104 | 89.4% | 98.4% | 104% | 108%
9 | CCCCOC(=O)c1ccc(C(C)C)cc1 | 106% | 106% | 87% | 109 | 112 | 100 | 101% | 96.6% | 77.3% | 96.5%
10 | CC(=O)Cc1ccc(-c2ccccc2)cc1 | 107% | 108% | 77.1% | 95.9 | 102 | 98 | 99.8% | 108% | 98.8% | 109%
11 | C=CC(=O)OCCCCCCCC | 102% | 103% | 108% | 109 | 120 | 102 | 104% | 99.5% | 96.7% | 104%
12 | CC1CC(O)CC(C)(C)C1 (stereo not given) | 101% | 110% | 97.4% | 105 | 115 | 91.9 | 98.7% | 95.2% | 97.8% | 108%
13 | NC(=S)N/N=C/c1ccc(N)cc1 | 108% | 98.7% | 104% | 97 | 107 | 97.1 | 102% | 103% | 82.9% | 98.4%
14 | COc1cc2nc3cc([N+](=O)[O-])ccc3c(Cl)c2cc1OC | 103% | 98.8% | 94.5% | 99.4 | 120 | 99.8 | 103% | 96.4% | 93.1% | 96.6%
15 | O=C(O)c1cccc([N+](=O)[O-])c1 | 104% | 96% | 105% | 102 | 117 | 100 | 94.9% | 103% | 107% | 104%
16 | O=C(O)CCC(=O)OC(C1CO1)C(OC(=O)CCC(=O)O)C1CO1 (stereo not given) | 105% | 103% | 86.9% | 130 | 99.9 | 105 | 92.3% | 95.2% | 85% | 98.9%
17 | O=S(=O)(O)CC(O)CN1CCN(CCO)CC1 (stereo not given) | 111% | 97.4% | 114% | 119 | 105 | 109 | 119% | 111% | 97.8% | 105%
18 | Oc1ccc(Cc2ccccc2)c2cccnc12 | 28.9% | 13.3% | -0.436% (active) | 31 | 14.6 | 20 | 32.4% | 11.8% | 1.27% (active) | -29.8% (active)
19 | O=C1N(C[P+](c2ccccc2)(c2ccccc2)c2ccccc2)CCCN1C[P+](c1ccccc1)(c1ccccc1)c1ccccc1 | 117% | 93.9% | 103% | 90.8 | 113 | 115 | 96.4% | 106% | 101% | 98.2%
20 | CCCCN(CCCC)CCCO | 110% | 114% | 129% | 116 | 119 | 101 | 124% | 101% | 113% | 108%
21 | COc1cc(-c2ccc(NC(=O)NC3CC3)c(OC)c2)ccc1NC(=O)NC1CC1 | 84.9% | 31.2% | 102% | 71.1 | 73 | 62.8 | 75.9% | 67.2% | 26.5% | 75.7%
22 | C=C1CC/C=C(\C)C(=O)C[C@@H]2[C@@H]1CC2(C)C | 102% | 102% | 103% | 125 | 55.1 | 99.5 | 108% | 107% | 111% | 98.3%
23 | [O-][N+](=Nc1cccc(Cl)c1)c1cccc(Cl)c1 | 108% | 133% | 101% | 102 | 102 | 110 | 104% | 92.8% | 117% | 96.4%
24 | COc1cc(C2c3cc4c(cc3C3OC(=O)C2C3CO)OCO4)cc(OC)c1OC (stereo not given) | -41.5% (active) | 8.48% (active) | 50.3% | 30.3 | 57.9 | 30.3 | 3.2% (active) | -7.04% (active) | 57% | 12.1%
25 | c1cc[n+](C2c3ccccc3C([n+]3ccccc3)c3ccccc32)cc1 (stereo not given) | 91.7% | 72.9% | 53.1% | 70.6 | 61.6 | 23 | 52% | 27.9% | 80.1% | 96%
26 | Cc1cc(=O)cc(C)n1-c1ccccc1 | 121% | 105% | 99.3% | 106 | 104 | 109 | 96.3% | 102% | 106% | 101%
27 | COc1cc(C(=O)NC(=S)Nc2ccc3ccccc3c2)cc(OC)c1OC | 102% | 88% | 90.1% | 100 | 94.5 | 103 | 44.7% | 93.1% | 90.7% | 115%
28 | CC1CCCCN1C(=S)Nc1ccc(S(=O)(=O)N2CCCCC2)cc1 (stereo not given) | 106% | 84.6% | 130% | 119 | 109 | 97.2 | 79.2% | 96.9% | 105% | 89.2%
29 | O=C(/C(=N/O)c1ccccc1)c1ccccc1 | 111% | 120% | 82% | 98.5 | 102 | 100 | 94.4% | 104% | 97% | 108%
30 | COC(=O)c1cccc(Br)c1 | 111% | 121% | 111% | 111 | 146 | 108 | 102% | 98.7% | 112% | 101%
